High-throughput results: PubChem BioAssay, Fisher Drug Discovery Resource Center
Many of the other results were omitted from the sample, so hits are more common in it than they were.
mcGAS MS inh = blocks mouse cGAS cGAMP production | 0.18% of 130,000 active | inhibition, % at 12.5 µM | recombinant mouse cGAS, cGAMP by RapidFire MS;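 active = inhibition of cGAS enzyme activity at or above 60%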;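 note: enzyme stimulated by 45 bp dsDNA with ATP and GTP substrates; cGAMP share of summed cGAMP plus half ATP and half GTP signals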
Target sequence (Q8C6L5 whole entry, looked up): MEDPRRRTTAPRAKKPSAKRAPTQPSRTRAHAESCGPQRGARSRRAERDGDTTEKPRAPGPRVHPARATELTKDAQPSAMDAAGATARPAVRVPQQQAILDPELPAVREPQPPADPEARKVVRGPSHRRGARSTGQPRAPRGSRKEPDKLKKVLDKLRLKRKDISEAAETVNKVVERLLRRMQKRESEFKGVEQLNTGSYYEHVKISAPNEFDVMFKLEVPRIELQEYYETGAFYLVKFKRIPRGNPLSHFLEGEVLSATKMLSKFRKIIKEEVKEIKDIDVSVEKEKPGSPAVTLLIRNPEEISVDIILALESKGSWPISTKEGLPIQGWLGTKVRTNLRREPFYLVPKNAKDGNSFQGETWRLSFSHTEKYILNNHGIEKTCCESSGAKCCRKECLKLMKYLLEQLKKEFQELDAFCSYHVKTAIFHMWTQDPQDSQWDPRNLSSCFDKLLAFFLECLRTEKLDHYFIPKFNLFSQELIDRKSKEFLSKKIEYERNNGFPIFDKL
Numbers stand for hits; 0 = inactive; ! = not confirmed by another sample.

SMILES | mcGAS MS inh
CC1CC(C)CN(C(C)(C)CNC(=O)C2CN(C)CCO2)C1 (stereo not given) | 0
Cc1coc(-c2ccc(C)c(NC(=O)c3cccc(NS(C)(=O)=O)c3)c2)n1 | 0
COc1ccc2cc(CNC(=O)NC(C)c3ccc(F)c(F)c3)ccc2c1 (stereo not given) | 0
CC(C)C(C)NC(=O)c1ccc2c(c1)S(=O)(=O)Nc1ncnn1-2 (stereo not given) | 0
NC(=O)c1c(NC(=O)CN2CCOCC2)sc2c1CCC2 | 0
N#CC(=C(O)COc1ccccc1)c1nc2ccccc2s1 | 0
CCSc1nnc2c(=O)[nH]c(=O)[nH]c2n1 | 83.8
O=c1c2nnn(-c3ccc(F)cc3)c2ncn1C/C=C/c1ccccc1 | 0
CCOC(=O)c1cc(C(=O)OCC)c2c(C)cc(C)cc(C)c1-2 | 87.9
O=C1CSC(=NNC(=S)NCc2ccco2)N1 | 83
Cc1cc(C(C)(C)C)cc(C)c1CSc1nnc(-c2ccncc2)n1C | 0
Cc1nc(CCN)cc(N2CC3C[C@@H]4CC2C[C@H](C3)C4)n1 | 0
O=c1/c(=C/c2ccc([N+](=O)[O-])cc2)sc2nc3cc(Br)cnc3n12 | 85
CC(C(=O)Nc1ccc(Cl)cn1)N(C)CC(=O)Nc1c(Cl)cccc1Cl (stereo not given) | 0
CCOC(=O)C1CCN(C(=O)CCc2c(C)nn(-c3nc(C)cc(=O)[nH]3)c2C)CC1 | 0
NC(=O)c1ccccc1NC(=O)Cn1ncccc1=O | 0
CC1C(c2ccc(Cl)cc2)=[N+]([O-])C(C)(c2ccccc2)N1O (stereo not given) | 0
Cc1cc(N2C(=O)c3oc4ccccc4c(=O)c3C2c2cccc(Cl)c2)no1 (stereo not given) | 0
COC(=O)C(c1cc(F)ccc1F)N(C)C(=O)c1csnn1 (stereo not given) | 0
CN(CC1CCN(CCc2ccc(Cl)cc2)CC1)C(=O)CC1NC(=O)c2ccccc21 (stereo not given) | 0
COc1cc2c(cc1OC)CN(C1CCCN(Cc3cccc4c3OCO4)C1)CC2 (stereo not given) | 0
COc1cc2c(cc1OC)CN(C1CCCN(C3CCSCC3)C1)CC2 (stereo not given) | 0
CC(C)Cc1cc(C(=O)N2C[C@@H]3[C@H](C2)[C@H]2CC[C@@H]3O2)on1 | 0
COc1ccc(-c2ccc(NC(=O)C3CC3)nc2)c2cccnc12 | 0
S=c1nc(-c2ccccc2)[nH]n1CN1CCc2ccccc2C1 | 77
SMILES | mcGAS MS inh
Cc1nc2c(c(=O)c3ccccc3n2C)c(=O)n1C(C)c1ccccc1 (stereo not given) | 0
CC(Nc1cccc(NC(=O)CO)c1)c1ncc(C(C)(C)C)o1 (stereo not given) | 0
Cc1cc(C)c(S(=O)(=O)N2CCCCC2CCNC(=O)C(=O)Nc2ccccc2)c(C)c1 (stereo not given) | 0
N#CC(=Cc1ccc(O)c(O)c1)c1nnc2n1CCCCC2 | 0
Cc1nc2n(n1)C(=O)C(C(c1ccc([N+](=O)[O-])cc1)N1CCCCC1)S2 (stereo not given) | 0
COc1ccc(CNC(=O)CCC(=O)N2CCc3ccccc3C2)c(OC)c1 | 0
Cc1cc(O)c(C2=Nc3ccccc3SC(c3ccc([N+](=O)[O-])cc3)C2)c(=O)o1 (stereo not given) | 0
Cc1ccc(C(=O)Nc2ccc(S(=O)(=O)O)c3cc(S(=O)(=O)O)cc(S(=O)(=O)O)c23)cc1NC(=O)c1cccc(NC(=O)Nc2cccc(C(=O)Nc3cc(C(=O)Nc4ccc(S(=O)(=O)O)c5cc(S(=O)(=O)O)cc(S(=O)(=O)O)c45)ccc3C)c2)c1 | 93.3
N#CC(=Cc1ccc(F)cc1)c1nnc2n1CCCCC2 | 0
Cn1cc(C=C2SC(=NC3CCCCC3)NC2=O)cn1 | 0
O=C1NC(=O)C2C1Sc1[nH]c(=O)sc1C2c1ccco1 (stereo not given) | 89
CCC(=O)C(C#N)c1nnc(-c2ccccc2)s1 (stereo not given) | 95.0
O=C1C2Sc3[nH]c(=O)sc3C(c3ccc(O)cc3)C2C(=O)N1c1ccc(Cl)cc1 (stereo not given) | 0
CC1Sc2ccc(-c3ccco3)cc2N(Cc2ccc(Cl)cc2)C1=O (stereo not given) | 65.7
O=C(COC(=O)C=Cc1ccc(I)o1)NC1CCCCCCC1 | 0
Cc1cc(N2C(=O)c3oc4ccccc4c(=O)c3C2c2cccc(F)c2)no1 (stereo not given) | 84
N#Cc1ccc(N=Nc2c(-c3ccc([N+](=O)[O-])cc3)[nH]n(-c3ccccc3)c2=O)cc1 | 0
CCOC(=O)c1sc(=NC(=O)c2cc(Cl)sc2Cl)n(C)c1C | 0
COC(=O)c1ccc(CSc2ncc(CO)n2CC(=O)NC(C)C)cc1 | 0
Cc1[nH]n(-c2nc3ccccc3s2)c(=O)c1C=NC1CCN(Cc2ccccc2)CC1 | 0
CCCOC(=O)C1=C(C)N(C)C(=O)NC1c1ccc([N+](=O)[O-])cc1 (stereo not given) | 0
O=c1c2cc([N+](=O)[O-])ccc2nc2n1CCC2=Cc1ccccc1 | 0
O=c1c(O)c(-c2ccc(O)cc2)oc2cc(O)cc(O)c12 | 0
O=C(c1ccco1)N1CCN(C(=O)c2ccc(Br)o2)CC1 | 0
CN(CCOc1ccccc1)C(=O)c1cc2ccccc2oc1=O | 0
SMILES | mcGAS MS inh
Brc1ccc(-c2nnc(CSc3nnc(NC4CC4)s3)o2)cc1 | 0
OC1CCCN(c2ccnc(N3CCC(Oc4ccncc4)CC3)n2)C1 (stereo not given) | 0
Cc1ccccc1[C@H]1[C@@H](C(=O)NCCN2CCOCC2)C[C@@](C)(C(=O)O)N1C | 0
N[n+]1cnn(CC(=O)c2ccc(Br)cc2Br)c1 | 83
Clc1c(-c2nnco2)sc2ccccc12 | 0
Cc1nc(CCN)cc(N2CCC(N3CCCC3)CC2)n1 | 0
COc1ccc(CNc2ccccc2-n2cccn2)cc1C | 0
COc1ccc2[nH]c(=O)c(CN3CCCOC(Cn4cccn4)C3)cc2c1 (stereo not given) | 0
N#Cc1c(N)oc2c3c(c(O)cc12)C(=O)c1ccccc1C3=O | 68.5
CCOC(=O)c1[nH]nc2c1CC/C2=C\c1ccccc1 | 0
O=c1cc(-c2ccccc2)n2c(=S)[nH]nc2[nH]1 | 67.8
CCc1nc(CN2CCC(c3[nH]ncc3Cc3ccccc3)CC2)c(C)[nH]1 | 0
CCCCc1ccc(NC(=O)c2cn(CC)nc2OCC)cc1 | 0
C[n+]1c2cc(N)ccc2cc2ccc(N)cc21 | 98.9!
Cc1ccc(NC(=O)c2ccc(S(N)(=O)=O)c(C)c2)cc1C | 0
O=S(=O)(Nc1ccc(F)cc1F)c1ccccc1Cl | 0
COc1cc(C=NNc2ccc(C(F)(F)F)cn2)cc(OC)c1 | 0
COc1ccc2[nH]c(-c3nn4c(C(C)C)nnc4s3)cc2c1 | 0
CSC1(CNc2ccc(Br)cn2)CCOCC1 | 71
CCNC(=O)NC(=O)CN1C(=O)NC2(CCC(C)CC2)C1=O (stereo not given) | 0
CSC1(CNC(=O)N2CCCC2c2cccs2)CCOCC1 (stereo not given) | 0
Cc1nc(N2CCCC(C(=O)NCc3ccsc3)C2)nc2cc(S(C)(=O)=O)ccc12 (stereo not given) | 0
c1cncc(COC2CCN(Cc3cnc(C4CCCCC4)nc3)CC2)c1 | 0
CCCc1nc2nc(C)c([N+](=O)[O-])c(=O)n2[nH]1 | 0
Cc1cc(O)c(-c2ccn[nH]2)c(=O)o1 | 0
SMILES | mcGAS MS inh
Cc1sc2ncnc(N(C)CCC#N)c2c1C | 0
CCN(CC)C(=S)SC(C)C(=O)NC1CC1 (stereo not given) | 0
CC(C)C(NS(=O)(=O)c1ccccc1)C(=O)N1CCN(c2ccccc2Cl)CC1 (stereo not given) | 0
CC(C)(O)CCOc1ccccc1S(=O)(=O)C(F)(F)F | 72.3
COc1ccc(CN(C)c2cncc(Cl)n2)c(OC)c1 | 0
CN(C)C(=O)CNC(=O)c1cc(-c2cccc(Cl)c2)no1 | 0
CCCCCCCCCCCCCCCC[N+](C)(C)C | 98!
NCC1(CN2CCOCC2)CCCCC1 | 0
CCOC(=O)c1[nH]nc2c1C(=O)N(CC)C2=O | 62
NC(=O)C1CCN(c2ccc(NC(=O)CCCl)cc2S(=O)(=O)NCCc2ccccn2)CC1 | 0
CCOC(=O)c1c[nH]cc(C)c1=O | 0
O=c1c(-c2ccc(O)cc2)coc2cc(O)ccc12 | 0
C=C(C)Cn1c(N2CCN(Cc3cc(C)ccc3C)CC2)nc2c1c(=O)[nH]c(=O)n2C | 0
